Read-out in experiment [1]: glucuronosyltransferase (UGT1A1), UGT1A1 (gene 54658)
Put plainly: CLD_UGT1A1_24hr: CellzDirect (CLD) Gene Expression Assay for glucuronosyltransferase (UGT1A1) at 24 hours (AID 2283696). In outline:
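UGT1A1 transcript induction was measured by quantitative nuclease protection assay (chemiluminescence) in human hepatocyte cultures 24 h after daily fresh dosing, with 0.2% DMSO as vehicle and baseline.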

Read-out in experiment [2]: Cytochrome P450 3A4 (Homo sapiens) (UniProt P08684)
Put plainly: CLD_CYP3A4_48hr: CellzDirect (CLD) Gene Expression Assay for xenobiotic metabolism (CYP3A4) at 48 hours (AID 2283698). The gist of the method:
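CYP3A4 induction read by qNPA chemiluminescence after 48 h, with fresh dosing solutions on consecutive days, in cultured human hepatocytes (two donors). Vehicle 0.2% DMSO as baseline; microscopy-based cytotoxicity annotated yes/no alongside data.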

Read-out in experiment [3]: xenobiotic metabolism (CYP1A2), CYP1A2 (gene 1544)
Nature of the experiment: CLD_CYP1A2_48hr: CellzDirect (CLD) Gene Expression Assay for xenobiotic metabolism (CYP1A2) at 48 hours (AID 2283703). The gist of the method: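 Cytotoxicity was flagged yes/no from morphology, while CYP1A2 transcript induction was detected by qNPA chemiluminescence after a 48-hour exposure. Human primary hepatocyte cultures from separate donors received fresh dosing solutions daily over two days, with 0.2% DMSO as vehicle and baseline.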

Read-out in experiment [4]: Broad substrate specificity ATP-binding cassette transporter ABCG2 (Homo sapiens) (UniProt Q9UNQ0)
Put plainly: CLD_ABCG2_48hr: CellzDirect (CLD) Gene Expression Assay for ABC Transporter (ABCG2) at 48 hours (AID 2283704). The gist of the method: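 ABCG2 transcript measured at 48 h by quantitative nuclease protection (chemiluminescent) and fitted for increase relative to 0.2% DMSO. Hepatocyte cultures from separate donors got fresh compound daily over two days; morphology annotated cytotoxicity.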

Read-out in experiment [5]: organic anion transporter (SLCO1B1), SLCO1B1 (gene 10599)
Put plainly: CLD_SLCO1B1_48hr: CellzDirect (CLD) Gene Expression Assay for organic anion transporter (SLCO1B1) at 48 hours (AID 2283707). The gist of the method:
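SLCO1B1 transcript quantified by qNPA with chemiluminescent readout after 48 h of once-daily chemical exposure. Cultured human primary hepatocytes came from two donors, with 0.2% DMSO vehicle; positive-direction fitting against DMSO, cytotoxicity flagged by morphology.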

Read-out in experiment [6]: alkyl and aryl transferase (GSTA2), GSTA2 (gene 2939)
Nature of the experiment: CLD_GSTA2_48hr: CellzDirect (CLD) Gene Expression Assay for alkyl and aryl transferase (GSTA2) at 48 hours (AID 2283708).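 Further: active means mRNA induction above DMSO vehicle baseline.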 The gist of the method:
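GSTA2 mRNA quantified by qNPA chemiluminescence in human primary hepatocyte lysates after 48 h of daily fresh chemical dosing. Increases fitted against 0.2% DMSO vehicle baseline; cytotoxicity from morphology annotated yes/no.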

Read-out in experiment [7]: glucuronosyltransferase (UGT1A1), UGT1A1 (gene 54658)
Put plainly: CLD_UGT1A1_48hr: CellzDirect (CLD) Gene Expression Assay for glucuronosyltransferase (UGT1A1) at 48 hours (AID 2283709).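 Further: actives increase expression relative to DMSO so potency refers to induction.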 The gist of the method: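 Quantitative nuclease protection assay (chemiluminescent) for UGT1A1 mRNA at 48 h in human hepatocyte cultures from two donors, redosed daily with fresh solutions. Induction fitted relative to 0.2% DMSO; phase-contrast morphology annotated cytotoxicity.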

Read-out in experiment [8]: sulfotransferase (SULT2A), SULT2A1 (gene 6822)
Put plainly: CLD_SULT2A_48hr: CellzDirect (CLD) Gene Expression Assay for sulfotransferase (SULT2A) at 48 hours (AID 2283710).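 Further: hits raise SULT2A1 transcript above the 0.2% DMSO vehicle baseline.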 The gist of the method:
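SULT2A1 transcript measured by qNPA chemiluminescence in human primary hepatocyte cultures after 48 h, with fresh dosing solutions on two consecutive days; gain-of-signal fitting against 0.2% DMSO vehicle; cytotoxicity annotated from phase-contrast morphology.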

Read-out in experiment [9]: alkyl and aryl transferase (GSTA2), GSTA2 (gene 2939)
Nature of the experiment: CLD_GSTA2_24hr: CellzDirect (CLD) Gene Expression Assay for alkyl and aryl transferase (GSTA2) at 24 hours (AID 2283693). In outline: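 GSTA2 transcript levels were quantified by quantitative nuclease protection assay in primary human hepatocytes 24 h after daily dosing with fresh solutions at multiple concentrations; 0.2% DMSO vehicle as baseline, cytotoxicity flagged morphologically.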

Read-out in experiment [10]: sulfotransferase (SULT2A), SULT2A1 (gene 6822)
Nature of the experiment: CLD_SULT2A_24hr: CellzDirect (CLD) Gene Expression Assay for sulfotransferase (SULT2A) at 24 hours (AID 2283694). The gist of the method:
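mRNA is measured by qNPA: probe hybridisation, S1 nuclease digestion, chemiluminescence, in lysates from human primary hepatocytes harvested 24 h after daily dosing. Vehicle was 0.2% DMSO. Phase-contrast microscopy flagged cytotoxicity (yes/no).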

The nature of experiment [11]: STM_H9_OrnithineISnorm_perc: Stemina devTOX quickPredict H9 human embryonic stem cell (hESC)-based Assay for Ornithine (ORN) Metabolite Biomarker, Normalized (AID 2283712; active means hit-call score of the fitted dose curve at least 0.9, where 1 is the maximum; inactive means score below 0.9;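 further: ornithine released into spent medium during last day measured by mass spectrometry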). The gist of the method:
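Ornithine secreted by H9 hESCs after 72h compound treatment (daily media/compound renewal) was quantified in final-day media by UPLC-HRMS. Values are isotope-standard-normalized, expressed relative to 0.1% DMSO, fitted in positive direction.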

Experiment [12] can be described thus: STM_H9_OrnCyssISnorm_ratio: Stemina devTOX quickPredict H9 human embryonic stem cell (hESC)-based Assay for Ornithine (ORN):Cystine (CYSS) Ratio (AID 2283714). The gist of the method: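 UPLC-HRMS of spent media: ORN/CYSS ratio of internal-standard-normalized percentages, DMSO (0.1%) baseline. Pluripotent H9 hESCs, 72h exposure, daily re-dosing with fresh media; last 24h media collected.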

Experiment [13] can be described thus: CEETOX_H295R_MTT_cell_viability: Viability Assessment in the CeeTox HT-H295R MTT Assay (AID 2283718; active means hit-call score of the fitted dose curve at least 0.9, where 1 is the maximum; inactive means score below 0.9). In outline: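 Human H295R adrenal cells, prestimulated 48 h with 10 uM forskolin, were exposed 48 h to chemicals in 0.1% DMSO. Viability was measured in the same wells by MTT (0.5 mg/ml, 4 h, 37 C), absorbance 570/650 nm, as percent of controls.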
Experiment [14] is described as follows: Tanguay_ZF_120hpf_ActivityScore_legacy: (Legacy) Oregon State University Tanguay Lab 120 Hour Post-fertilization zebrafish Assay Score for Activity (AID 2283742). In outline: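 Dechorionated 5D embryos, one per well, static exposure 6–120 hpf, 28C, sealed and dark; final DMSO 0.64% (vol/vol). Brightfield binary scoring of mortality plus 18 endpoints; gain-of-signal fit versus DMSO baseline.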

Read-out in experiment [15]: ABC Transporter (ABCB1), ABCB1 (gene 5243)
Put plainly: CLD_ABCB1_48hr: CellzDirect (CLD) Gene Expression Assay for ABC Transporter (ABCB1) at 48 hours (AID 2283695). In outline: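 ABCB1 mRNA was measured by quantitative nuclease protection assay (chemiluminescence) 48 h after dosing. Human hepatocyte cultures from two separate donors received fresh dosing solutions daily for two days, with 0.2% DMSO as vehicle. Positive-direction fit against DMSO.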

Read-out in experiment [16]: xenobiotic metabolism (CYP1A1), CYP1A1 (gene 1543)
Nature of the experiment: CLD_CYP1A1_48hr: CellzDirect (CLD) Gene Expression Assay for xenobiotic metabolism (CYP1A1) at 48 hours (AID 2283705). In outline:
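CYP1A1 transcript measured by quantitative nuclease protection (chemiluminescent) 48 h after two daily treatments of human hepatocyte cultures, versus 0.2% DMSO. Morphology-based cytotoxicity flags accompany data; two donor preparations used.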

Read-out in experiment [17]: HMG-CoA synthase (HMGCS2), HMGCS2 (gene 3158)
Put plainly: CLD_HMGCS2_48hr: CellzDirect (CLD) Gene Expression Assay for HMG-CoA synthase (HMGCS2) at 48 hours (AID 2283711). The gist of the method: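 mRNA induction read by qNPA chemiluminescence, 48 h after dosing. Cultured primary human liver cells (two donor preparations) received fresh compound daily over two days against 0.2% DMSO vehicle; morphology-based cytotoxicity noted alongside.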

Read-out in experiment [18]: Cytochrome P450 2B6 (Homo sapiens) (UniProt P20813)
Put plainly: CLD_CYP2B6_48hr: CellzDirect (CLD) Gene Expression Assay for xenobiotic metabolism (CYP2B6) at 48 hours (AID 2283699).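 Further: actives raise transcript level above DMSO so potency reflects induction.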 In outline: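 CYP2B6 transcript induction, read by quantitative nuclease protection (S1 digestion, chemiluminescent detection) 48 h after dosing, is fitted upward against 0.2% DMSO. Cultured human liver primary cells, two donor preparations, received fresh chemical daily over multiple concentrations.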

A short description of experiment [19]: CLD_ACTIN_48hr: CellzDirect (CLD) Gene Expression Assay for Baseline Control (Actin) at 48 hours (AID 2283702). The gist of the method: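 Background-control actin mRNA read by qNPA chemiluminescence at 48 h. Human hepatocyte cultures from two donors received fresh multi-concentration chemical doses daily for two days; 0.2% DMSO served as vehicle baseline.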

Records with an inconclusive call do not appear. The source made the active and inactive calls. How the source made its calls, unless noted: active means hit-call score of the fitted dose curve at least 0.9, where 1 is the maximum; inconclusive means response in the unintended direction; inactive means score below 0.9.

Chain of Cytochrome P450 3A4 (Homo sapiens) (P08684 whole entry, looked up): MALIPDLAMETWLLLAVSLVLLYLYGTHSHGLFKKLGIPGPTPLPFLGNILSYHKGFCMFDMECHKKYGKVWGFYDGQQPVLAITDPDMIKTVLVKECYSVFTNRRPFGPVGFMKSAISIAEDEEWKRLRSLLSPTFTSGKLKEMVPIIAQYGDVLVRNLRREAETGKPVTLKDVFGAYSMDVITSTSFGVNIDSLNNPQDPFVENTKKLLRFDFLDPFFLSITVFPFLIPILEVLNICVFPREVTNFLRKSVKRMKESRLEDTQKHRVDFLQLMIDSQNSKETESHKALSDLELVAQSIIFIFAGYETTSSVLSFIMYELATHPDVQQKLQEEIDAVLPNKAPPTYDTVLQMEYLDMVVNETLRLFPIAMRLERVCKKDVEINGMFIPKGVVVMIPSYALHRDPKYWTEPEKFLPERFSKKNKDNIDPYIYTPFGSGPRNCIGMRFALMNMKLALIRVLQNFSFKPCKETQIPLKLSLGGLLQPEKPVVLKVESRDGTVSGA
Chain of Broad substrate specificity ATP-binding cassette transporter ABCG2 (Homo sapiens) (Q9UNQ0 whole entry, looked up): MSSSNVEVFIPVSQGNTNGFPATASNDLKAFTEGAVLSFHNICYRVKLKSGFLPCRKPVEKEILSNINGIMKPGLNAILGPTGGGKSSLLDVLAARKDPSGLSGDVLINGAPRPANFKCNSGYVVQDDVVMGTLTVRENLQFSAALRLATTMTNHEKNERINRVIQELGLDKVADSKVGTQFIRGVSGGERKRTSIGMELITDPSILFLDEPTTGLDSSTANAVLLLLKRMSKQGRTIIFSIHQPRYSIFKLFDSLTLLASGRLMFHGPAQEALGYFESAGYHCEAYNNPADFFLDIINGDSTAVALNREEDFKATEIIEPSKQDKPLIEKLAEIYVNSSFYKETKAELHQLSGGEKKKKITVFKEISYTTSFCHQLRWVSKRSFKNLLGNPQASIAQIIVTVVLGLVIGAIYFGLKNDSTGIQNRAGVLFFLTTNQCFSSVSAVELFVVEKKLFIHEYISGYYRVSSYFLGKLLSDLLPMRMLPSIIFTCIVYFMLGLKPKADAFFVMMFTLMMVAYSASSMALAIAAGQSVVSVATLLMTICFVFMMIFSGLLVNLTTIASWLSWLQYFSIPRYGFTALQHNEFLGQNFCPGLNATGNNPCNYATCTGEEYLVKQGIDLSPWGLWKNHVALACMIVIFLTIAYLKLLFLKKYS

One may read the AC50 as the concentration giving half of the maximal activity seen. As for `CSC(=O)c1c(C(F)F)nc(C(F)(F)F)c(C(=O)SC)c1CC(C)C`, the compound was classed as inactive in experiment [1], in experiment [4], in experiment [5], in experiment [7] and in experiment [8]. In addition, the AC50 was 0.645 µM (active) in experiment [2], 6.64 µM (active) in [3] and 11.8 µM (active) in experiment [6].

Regarding `CCOP(=S)(OCC)Oc1nc(Cl)n(C(C)C)n1`, the outcome in experiment [9], in experiment [10], in experiment [6], in experiment [8], in experiment [11] and in experiment [13] was inactive. In addition, the compound was classed as inactive in [14]. The figures for the concentration at half-maximal activity (AC50) in experiment [2], in experiment [7] and in experiment [12] were 2.52 µM (active), 1.9 µM (active) and 54.9 µM (active), respectively.

Consider `CS(=O)(=O)c1cc(C(F)(F)F)ccc1C(=O)c1cnoc1C1CC1`, for which the compound was classed as inactive in experiment [10], in experiment [15], in experiment [4], in [16], in experiment [5] and in experiment [6]. Also, the outcome in experiment [7], in experiment [8] and in experiment [17] was inactive. Moreover, the AC50 in [2] was 29.1 µM (active); in [3], 20 µM (active); in experiment [11], 0.0772 µM (active).

For the compound `N#Cc1c(Cl)cccc1Cl`, the AC50 in experiment [2] is 4.83 µM (active); in [18], 1.44 µM (active). For the same compound, the result in experiment [19], in [4], in [16], in [6], in experiment [7] and in experiment [8] was inactive. Besides, the outcome in experiment [13] was inactive.

On to `CS(=O)(=O)c1ccc(C(=O)C2C(=O)CCCC2=O)c([N+](=O)[O-])c1`, for which the result in experiment [15], in [19], in [4], in [6], in experiment [7] and in experiment [8] was inactive. Further, the result in [17], in experiment [11] and in [12] was inactive.

As to `Cc1c(COC(=O)[C@@H]2[C@H](/C=C(\Cl)C(F)(F)F)C2(C)C)cccc1-c1ccccc1`, the AC50 in [1] is 20 µM (active); in experiment [2] it was 4.01 µM (active); in experiment [16], 20 µM (active); in experiment [8] it was 5.45 µM (active). Also, the compound was classed as inactive in [4], in [5], in experiment [6], in experiment [7], in experiment [17] and in experiment [13]. For the same compound, in experiment [14], the compound was called inactive.

Regarding `COP(=O)(OC)O/C(C)=C/C(=O)N(C)C`, the compound was classed as inactive in experiment [10], in experiment [15], in [2], in experiment [4], in [5] and in experiment [6]. Moreover, the compound was classed as inactive in [7], in experiment [8] and in [14].

In the case of `COC(=O)N(C(=O)N1CO[C@@]2(C(=O)OC)Cc3cc(Cl)ccc3C2=N1)c1ccc(OC(F)(F)F)cc1`, the outcome in experiment [1], in [7], in experiment [8] and in experiment [14] was inactive. In addition, the AC50 in experiment [2] is 5.15 µM (active); in experiment [3], 4.25 µM (active).

Source of the values: PubChem BioAssay (EPA / NIEHS).
